Reference: PubChem BioAssay AID1159580 (chemical genetic matrix, 2015)
Where “and” joins values, the source holds several entries; their conditions need not be identical. Identical values can stand only once. About 2,000 (36%) of roughly 5,500 compounds were called active. About 18% were inconclusive and are not listed. No stated cut-off is given here; in the data, active means normalized growth mostly below about 0.91 (no sharp cut-off); inconclusive means no clear call, values can overlap the other calls; inactive means mostly above about 0.92. Some of the results follow.

Assay: chemical genetic growth profiling, strain panel (AID 1159580);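 further: tested at 20 µM; growth read once vehicle control cultures reached saturation at 30 °C; 1 = growth at the plate median or of vehicle wells; lower values mean less growth of the strain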
Details: growth OD

Measured: normalized growth

O=c1ccn([C@@H]2O[C@H](COP(=O)(O)OP(=O)(O)OP(=O)(O)O)[C@@H](O)[C@H]2O)c(=O)[nH]1
inactive: S. cerevisiae deletion strains, locus YBR021W, strain FUR4, hits give low values 1.06 | S. cerevisiae deletion strains, locus YBR229C, strain ROT2, hits give low values 1.02 | S. cerevisiae deletion strains, locus YCL029C, strain bik1, hits give low values 0.999 | S. cerevisiae deletion strains, locus YDL035C, strain GPR1, hits give low values 1.02 | S. cerevisiae deletion strains, locus YDL074C, strain BRE1, hits give low values 1.04 | S. cerevisiae deletion strains, locus YDL101C, strain DUN1, hits give low values 1.02 | S. cerevisiae deletion strains, locus YDL185W, strain tfp1, hits give low values 0.974 | S. cerevisiae deletion strains, locus YDL192W, strain arf1, hits give low values 0.991 | S. cerevisiae deletion strains, locus YDR101C, strain arx1, hits give low values 1.03 | S. cerevisiae deletion strains, locus YDR150W, strain NUM1, hits give low values 1.02 | S. cerevisiae deletion strains, locus YDR162C, strain NBP2, hits give low values 1.01 | S. cerevisiae deletion strains, locus YDR318W, strain mcm21, hits give low values 1 | S. cerevisiae deletion strains, locus YDR388W, hits give low values 0.988 | S. cerevisiae deletion strains, locus YDR502C, strain sam2, hits give low values 0.993 | S. cerevisiae deletion strains, locus YEL061C, strain CIN8, hits give low values 1.01 | S. cerevisiae deletion strains, locus YER110C, hits give low values 0.954 | S. cerevisiae deletion strains, locus YER155C, strain BEM2, hits give low values 1.02 | S. cerevisiae deletion strains, locus YER167W, strain BCK2, hits give low values 1.02 | S. cerevisiae deletion strains, locus YGL078C, strain dbp3, hits give low values 0.984 | S. cerevisiae deletion strains, locus YGL086W, strain mad1, hits give low values 0.996 | S. cerevisiae deletion strains, locus YGL248W, strain PDE1, hits give low values 1.02 | S. cerevisiae deletion strains, locus YGR078C, strain PAC10, hits give low values 1.02 | S. cerevisiae deletion strains, locus YGR135W, strain pre9, hits give low values 0.946 | S. cerevisiae deletion strains, locus YGR252W, strain gcn5, hits give low values 0.975 | S. cerevisiae deletion strains, locus YHR030C, strain SLT2, hits give low values 1.01 and 1.04 | S. cerevisiae deletion strains, locus YHR079C, strain IRE1 (second series), hits give low values 1 | S. cerevisiae deletion strains, locus YHR079C, strain IRE1, hits give low values 1.04 | S. cerevisiae deletion strains, locus YHR094C, strain hxt1, hits give low values 0.996 | S. cerevisiae deletion strains, locus YHR129C, strain ARP1, hits give low values 1.02 | S. cerevisiae deletion strains, locus YHR200W, strain rpn10, hits give low values 1 | S. cerevisiae deletion strains, locus YIL066C, strain RNR3, hits give low values 1.03 | S. cerevisiae deletion strains, locus YIL073C, strain SPO22, hits give low values 0.962 | S. cerevisiae deletion strains, locus YIL125W, strain kgd1, hits give low values 1.01 | S. cerevisiae deletion strains, locus YIR030C, strain dcg1, hits give low values 0.996 | S. cerevisiae deletion strains, locus YJL095W, strain BCK1, hits give low values 1.04 | S. cerevisiae deletion strains, locus YJL134W, strain LCB3, hits give low values 1.01 | S. cerevisiae deletion strains, locus YJL168C, strain set2, hits give low values 0.98 | S. cerevisiae deletion strains, locus YJL187C, strain SWE1 (second series), hits give low values 1.03 | S. cerevisiae deletion strains, locus YJR043C, strain POL32, hits give low values 1.04 | S. cerevisiae deletion strains, locus YJR066W, strain TOR1, hits give low values 1.01 | S. cerevisiae deletion strains, locus YJR075W, strain HOC1, hits give low values 1 | S. cerevisiae deletion strains, locus YKL009W, strain mrt4, hits give low values 0.979 | S. cerevisiae deletion strains, locus YKL068W, hits give low values 1.02 | S. cerevisiae deletion strains, locus YKL085W, strain MDH1 (second series), hits give low values 1.01 | S. cerevisiae deletion strains, locus YKL085W, strain MDH1, hits give low values 1.01 | S. cerevisiae deletion strains, locus YKR001C, strain vps1, hits give low values 0.99 | S. cerevisiae deletion strains, locus YLR039C, strain RIC1, hits give low values 1.04 | S. cerevisiae deletion strains, locus YLR058C, strain SHM2, hits give low values 1.01 | S. cerevisiae deletion strains, locus YLR102C, strain apc9, hits give low values 1 | S. cerevisiae deletion strains, locus YLR113W, strain HOG1, hits give low values 1.05 | S. cerevisiae deletion strains, locus YLR262C, strain YPT6, hits give low values 1.03 | S. cerevisiae deletion strains, locus YLR268W, strain sec22, hits give low values 0.988 | S. cerevisiae deletion strains, locus YLR330W, strain CHS5, hits give low values 1.01 | S. cerevisiae deletion strains, locus YLR342W, strain FKS1 (second series), hits give low values 1.03 | S. cerevisiae deletion strains, locus YLR371W, strain rom2, hits give low values 0.998 | S. cerevisiae deletion strains, locus YLR418C, strain cdc73, hits give low values 0.976 | S. cerevisiae deletion strains, locus YML016C, strain PPZ1, hits give low values 1.01 | S. cerevisiae deletion strains, locus YML032C, strain rad52, hits give low values 0.972 | S. cerevisiae deletion strains, locus YML124C, strain tub3, hits give low values 0.995 | S. cerevisiae deletion strains, locus YMR078C, strain ctf18, hits give low values 1 | S. cerevisiae deletion strains, locus YMR223W, strain ubp8, hits give low values 0.977 | S. cerevisiae deletion strains, locus YMR307W, strain GAS1, hits give low values 0.976 | S. cerevisiae deletion strains, locus YNL067W, strain RPL9B, hits give low values 1.04 | S. cerevisiae deletion strains, locus YNL153C, strain GIM3, hits give low values 1.04 | S. cerevisiae deletion strains, locus YNL183C, strain NPR1, hits give low values 1.04 | S. cerevisiae deletion strains, locus YNL233W, strain BNI4, hits give low values 1.04 | S. cerevisiae deletion strains, locus YNL250W, strain rad50, hits give low values 0.989 | S. cerevisiae deletion strains, locus YNL271C, strain bni1, hits give low values 0.998 | S. cerevisiae deletion strains, locus YNL298W, strain CLA4, hits give low values 0.98 | S. cerevisiae deletion strains, locus YNL307C, strain MCK1, hits give low values 0.994 | S. cerevisiae deletion strains, locus YNR052C, strain pop2, hits give low values 0.995 | S. cerevisiae deletion strains, locus YOL012C, strain htz1 0.439 | S. cerevisiae deletion strains, locus YOL147C, strain pex11, hits give low values 0.99 | S. cerevisiae deletion strains, locus YOR061W, strain CKA2, hits give low values 1.01 | S. cerevisiae deletion strains, locus YOR069W, strain VPS5, hits give low values 1.01 | S. cerevisiae deletion strains, locus YOR136W, strain idh2, hits give low values 0.997 | S. cerevisiae deletion strains, locus YOR144C, strain elg1, hits give low values 0.992 | S. cerevisiae deletion strains, locus YOR184W, strain ser1, hits give low values 0.965 | S. cerevisiae deletion strains, locus YOR231W, strain MKK1, hits give low values 1.07 | S. cerevisiae deletion strains, locus YOR316C, strain cot1, hits give low values 1 | S. cerevisiae deletion strains, locus YPL055C, strain LGE1, hits give low values 1.04 | S. cerevisiae deletion strains, locus YPL241C, strain CIN2, hits give low values 0.998 | S. cerevisiae deletion strains, locus YPL256C, strain CLN2, hits give low values 1.03 | S. cerevisiae deletion strains, locus YPR119W, strain clb2, hits give low values 1 | S. cerevisiae deletion strains, locus YPR141C, strain kar3, hits give low values 1.01 | S. cerevisiae deletion strains, locus YPR163C, strain tif3, hits give low values 1.02 | S. cerevisiae deletion strains, locus YPR167C, strain met16, hits give low values 1 | S. cerevisiae deletion strains, strain wtn01, hits give low values 0.977 | S. cerevisiae strains, strain wild type, hits give low values 1.01
